Activity calls are given as the source filed them. The calls were made as follows: active = hit-call score of the fitted dose curve at least 0.9, where 1 is the maximum; inactive = score below 0.9.

Conditions in all cases: mRNA level, 48 h; actives raise or lower the signal
Read-out in assay [1]: Glutamate-cysteine ligase catalytic (GCLC), GCLC (gene 2729)
In words: LTEA_HepaRG_GCLC: Life Technologies and Expression Analysis (LTEA) Assay for Glutamate-cysteine ligase catalytic (GCLC) using HepaRG (AID 2283498). In a few lines:
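Read-out is GCLC transcript level by Fluidigm-based TaqMan qRT-PCR, normalized to three housekeeping genes and fitted in both directions relative to 0.5% DMSO. Human HepaRG cells received chemicals for 48 h, up to 100 uM.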

Read-out in assay [2]: growth arrest and DNA damage 45 (GADD45G), GADD45G (gene 10912)
In words: LTEA_HepaRG_GADD45G: Life Technologies and Expression Analysis (LTEA) Assay for growth arrest and DNA damage 45 (GADD45G) using HepaRG (AID 2283499). In a few lines: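 GADD45G transcript level by qRT-PCR (housekeeping-normalized: ACTB, GAPDH, POLR2A) after 48 h chemical treatment of a single HepaRG lot in serum-free induction medium; eight-point half-log series up to 100 uM in 0.5% DMSO, duplicates, up- or down-regulation scored.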

Read-out in assay [3]: Glutamate-cysteine ligase regulatory (GCLM), GCLM (gene 2730)
In words: LTEA_HepaRG_GCLM: Life Technologies and Expression Analysis (LTEA) Assay for Glutamate-cysteine ligase regulatory (GCLM) using HepaRG (AID 2283500). In a few lines:
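Differentiated HepaRG cells exposed 48 h in serum-free induction medium to eight half-log concentrations up to 100 uM (0.5% DMSO). GCLM mRNA by TaqMan qRT-PCR, normalized to ACTB, GAPDH and POLR2A; bidirectional fit versus DMSO.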

Read-out in assay [4]: Glutathione S-transferase M3 (GSTM3), GSTM3 (gene 2947)
Description: LTEA_HepaRG_GSTM3: Life Technologies and Expression Analysis (LTEA) Assay for Glutathione S-transferase M3 (GSTM3) using HepaRG (AID 2283501). In a few lines: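 GSTM3 transcript levels came from Fluidigm TaqMan qRT-PCR normalized to three housekeeping genes, fitted in both directions against DMSO. HepaRG cultures received chemicals for 48 h in serum-free induction medium (0.5% DMSO), 8 half-log concentrations up to 100 uM, duplicate.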

Read-out in assay [5]: Heat shock 70 kDa protein 1 (HSPA1A), gene 3303
In words: LTEA_HepaRG_HSPA1A: Life Technologies and Expression Analysis (LTEA) Assay for Heat shock 70 kDa protein 1 (HSPA1A) using HepaRG (AID 2283502). In a few lines: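 Human HepaRG cells in serum-free induction medium were exposed in duplicate for 48 h to 8 half-log concentrations, highest 100 uM, in 0.5% DMSO. HSPA1A mRNA read by TaqMan qRT-PCR, normalized to ACTB, GAPDH, POLR2A, fitted bidirectionally against DMSO.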

Read-out in assay [6]: Hypoxia-inducible factor 1-alpha (Homo sapiens) (UniProt Q16665)
Description: LTEA_HepaRG_HIF1A: Life Technologies and Expression Analysis (LTEA) Assay for Hypoxia-inducible factor 1 (HIF1A) Trancription factor using HepaRG (AID 2283503). In a few lines: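 Differentiated HepaRG cells in serum-free induction medium exposed 48 h, in duplicate, to 8-point half-log series from 100 uM in 0.5% DMSO. HIF1A mRNA measured by TaqMan qRT-PCR, normalized to ACTB/GAPDH/POLR2A, fitted bidirectionally versus DMSO.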

Read-out in assay [7]: 3-Hydroxy-3-Methylglutaryl-CoA Synthase 2 (HMGCS2), HMGCS2 (gene 3158)
Description: LTEA_HepaRG_HMGCS2: Life Technologies and Expression Analysis (LTEA) Assay for 3-Hydroxy-3-Methylglutaryl-CoA Synthase 2 (HMGCS2) using HepaRG (AID 2283504). In a few lines:
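Readout is HMGCS2 transcript by qRT-PCR, housekeeping-normalised (ACTB/GAPDH/POLR2A) and fitted bidirectionally against 0.5% DMSO. Differentiated HepaRG cells received chemicals 48 h, duplicate wells, eight half-log concentrations topping at 100 uM.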

Read-out in assay [8]: Insulin Like Growth Factor 1 (IGF1), IGF1 (gene 3479)
Description: LTEA_HepaRG_IGF1: Life Technologies and Expression Analysis (LTEA) Assay for Insulin Like Growth Factor 1 (IGF1) using HepaRG (AID 2283506). In a few lines:
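Differentiated HepaRG cells in serum-free induction medium, exposed 48 h in duplicate to 8 half-log concentrations up to 100 uM in 0.5% DMSO. IGF1 mRNA by Fluidigm qRT-PCR, normalised to ACTB, GAPDH and POLR2A.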

Read-out in assay [9]: Intercellular Adhesion Molecule 1 (ICAM1), ICAM1 (gene 3383)
Description: LTEA_HepaRG_ICAM1: Life Technologies and Expression Analysis (LTEA) Assay for Intercellular Adhesion Molecule 1 (ICAM1) using HepaRG (AID 2283507). In a few lines:
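ICAM1 transcript levels measured by qRT-PCR, normalized to three housekeeping genes (ACTB, GAPDH, POLR2A), after 48 h chemical exposure of HepaRG cells. Duplicate eight-point half-log series from 100 uM in 0.5% DMSO; gain or loss fitted against vehicle.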

Read-out in assay [10]: Insulin-like growth factor-binding protein 1 (IGFBP1), IGFBP1 (gene 3484)
Description: LTEA_HepaRG_IGFBP1: Life Technologies and Expression Analysis (LTEA) Assay for Insulin-like growth factor-binding protein 1 (IGFBP1) using HepaRG (AID 2283508). In a few lines:
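Read-out is qRT-PCR transcript level normalized to three housekeeping genes, fitted in both directions against 0.5% DMSO. Differentiated HepaRG cells received eight half-log concentrations (top 100 uM) in duplicate for 48 h in serum-free induction medium.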

Read-out in assay [11]: Interleukin 6 (IL6), IL6 (gene 3569)
In words: LTEA_HepaRG_IL6: Life Technologies and Expression Analysis (LTEA) Assay for Interleukin 6 (IL6) using HepaRG (AID 2283509). In a few lines: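 HepaRG, ~100,000 cells/well, 48 h pre-culture; serum-free induction medium; cmpd 8-pt half-log from 100 uM, 0.5% DMSO, duplicate, 48 h. Lysis in RLT, TaqMan qRT-PCR; gain or loss vs DMSO.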

Read-out in assay [12]: Potassium channel subfamily K member 1 (KCNK1), KCNK1 (gene 3775)
Description: LTEA_HepaRG_KCNK1: Life Technologies and Expression Analysis (LTEA) Assay for Potassium channel subfamily K member 1 (KCNK1) using HepaRG (AID 2283511). In a few lines:
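Gain or loss of KCNK1 mRNA is the read-out, quantified by qRT-PCR against three housekeeping genes after 48 h chemical treatment of human HepaRG liver cells. Concentrations ran from 100 uM downward in half-log steps, vehicle 0.5% DMSO.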

Read-out in assay [13]: JUN Transcription Factor, JUN (gene 3725)
Description: LTEA_HepaRG_JUN: Life Technologies and Expression Analysis (LTEA) Assay for JUN Transcription Factor using HepaRG (AID 2283513). In a few lines:
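HepaRG cells, 48 h post-plating, exposed 48 h in serum-free induction medium to 8-point half-log series (top 100 uM, 0.5% DMSO), duplicate; mRNA by qRT-PCR (TaqMan, Fluidigm), normalized to ACTB/GAPDH/POLR2A; bidirectional fit vs DMSO.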

Read-out in assay [14]: Lipase C (LIPC), LIPC (gene 3990)
In words: LTEA_HepaRG_LIPC: Life Technologies and Expression Analysis (LTEA) Assay for Lipase C (LIPC) using HepaRG (AID 2283514). In a few lines: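 Read-out is LIPC transcript level by TaqMan qRT-PCR, normalized to three housekeeping genes, after 48 h chemical treatment of human HepaRG liver cells. Curves span eight concentrations topping at 100 uM; activity in either direction scored relative to 0.5% DMSO.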

Read-out in assay [15]: Lipoprotein lipase (LPL), LPL (gene 4023)
Description: LTEA_HepaRG_LPL: Life Technologies and Expression Analysis (LTEA) Assay for Lipoprotein lipase (LPL) using HepaRG (AID 2283515). In a few lines:
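Read-out is LPL transcript level by qRT-PCR, normalized to three housekeeping genes and fitted bidirectionally against the DMSO control. Human HepaRG cells received chemicals for 48 h at up to 100 uM.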

Read-out in assay [16]: MicroRNA 122 (MIR122), gene 406906
In words: LTEA_HepaRG_MIR122: Life Technologies and Expression Analysis (LTEA) Assay for MicroRNA 122 (MIR122) using HepaRG (AID 2283516). Also: the transcript read is the microRNA miR-122. In a few lines: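 Differentiated human HepaRG cells in serum-free induction medium exposed 48 h to 8 half-log concentrations from 100 uM in 0.5% DMSO, duplicate. MIR122 quantified by Fluidigm TaqMan qRT-PCR, normalised to ACTB, GAPDH, POLR2A; fold change fitted bidirectionally versus DMSO.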

Read-out in assay [17]: HGF (gene 3082)
In words: LTEA_HepaRG_HGF: Life Technologies and Expression Analysis (LTEA) Assay for Hepatocyte Growth Facto (HGF) using HepaRG (AID 2283505). In a few lines:
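HGF transcript was quantified by TaqMan qRT-PCR against three housekeeping genes after 48 h treatment of HepaRG cells. Exposure ran in duplicate over eight half-log steps topping at 100 uM in 0.5% DMSO vehicle.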

Read-out in assay [18]: Keratin 19 (KRT19), KRT19 (gene 3880)
In words: LTEA_HepaRG_KRT19: Life Technologies and Expression Analysis (LTEA) Assay for Keratin 19 (KRT19) using HepaRG (AID 2283512). In a few lines: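 KRT19 transcript measured by TaqMan qRT-PCR, referenced to three housekeeping genes, after HepaRG cells received test chemicals for 48 h. Eight half-log concentrations, top 100 uM, 0.5% DMSO vehicle; increases and decreases both fitted.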

Read-out in assay [19]: Interleukin 6 Receptor (IL6R), IL6R (gene 3570)
In words: LTEA_HepaRG_IL6R: Life Technologies and Expression Analysis (LTEA) Assay for Interleukin 6 Receptor (IL6R) using HepaRG (AID 2283510). In a few lines:
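Differentiated HepaRG cells, plated 48 h, then exposed in duplicate for 48 h in serum-free induction medium to 8 half-log concentrations (top 100 uM, 0.5% DMSO). IL6R mRNA measured by TaqMan qRT-PCR, normalized to ACTB/GAPDH/POLR2A; bidirectional fit vs DMSO.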

Hypoxia-inducible factor 1-alpha (Homo sapiens), sequence (Q16665 whole entry, looked up): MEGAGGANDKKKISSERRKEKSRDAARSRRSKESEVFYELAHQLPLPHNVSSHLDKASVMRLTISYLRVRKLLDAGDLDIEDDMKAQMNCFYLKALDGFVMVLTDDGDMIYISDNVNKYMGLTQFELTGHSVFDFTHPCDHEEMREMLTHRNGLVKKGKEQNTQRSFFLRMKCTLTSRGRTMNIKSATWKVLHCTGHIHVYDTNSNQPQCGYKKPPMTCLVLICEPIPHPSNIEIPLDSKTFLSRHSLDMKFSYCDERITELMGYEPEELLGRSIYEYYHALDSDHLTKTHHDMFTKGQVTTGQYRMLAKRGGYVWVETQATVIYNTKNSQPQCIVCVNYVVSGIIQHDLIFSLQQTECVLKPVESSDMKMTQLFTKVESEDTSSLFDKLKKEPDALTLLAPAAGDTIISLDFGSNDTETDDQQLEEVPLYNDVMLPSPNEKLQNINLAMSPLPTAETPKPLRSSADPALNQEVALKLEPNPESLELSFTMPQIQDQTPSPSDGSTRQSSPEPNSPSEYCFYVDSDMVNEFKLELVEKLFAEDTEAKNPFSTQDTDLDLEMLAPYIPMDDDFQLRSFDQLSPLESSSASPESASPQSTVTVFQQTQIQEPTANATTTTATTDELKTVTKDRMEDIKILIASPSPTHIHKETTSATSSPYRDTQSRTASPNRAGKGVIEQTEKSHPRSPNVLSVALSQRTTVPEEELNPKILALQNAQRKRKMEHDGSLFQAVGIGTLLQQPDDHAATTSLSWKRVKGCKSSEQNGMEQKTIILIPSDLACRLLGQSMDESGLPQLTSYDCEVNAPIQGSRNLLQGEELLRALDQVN

For the compound `CCCCCCCC1CCC(=O)O1` (stereo not given), the call in assay [1], in assay [2], in assay [3], in assay [4], in [5] and in [6] was inactive. For the same compound, the compound was classed as inactive in assay [7], in assay [8], in [9], in assay [10], in assay [11] and in assay [12]. The call in assay [13], in [14], in [15] and in assay [16] was inactive.
Consider `CCCCCOC(C)=O`, for which the compound was classed as inactive in [1], in assay [2], in [3], in [4], in assay [5] and in [6]. For the same compound, the result in assay [7], in [17], in assay [8], in [9], in assay [10] and in assay [11] was inactive. Besides, the compound was called inactive in assay [12], in assay [13], in assay [14], in assay [15] and in [16].
As usually defined, the AC50 is the concentration at which the activity in the assay is half-maximal. `O=C(O)c1cccc(C[C@@H]2COc3ccc(OCc4nc5cc(F)ccc5s4)cc3[C@@H]2O)c1`: the compound was called inactive in [1], in assay [3], in assay [4], in assay [8], in assay [9] and in assay [10]. Besides, the compound was classed as inactive in assay [11], in [12], in [18], in assay [13], in assay [14] and in [15]. Besides, in [16], the compound was classed as inactive. Moreover, the AC50 was 79.5 µM (active) in [2]; 89.2 µM (active) in assay [5]; 81.3 µM (active) in assay [6]; 66.8 µM (active) in [7]; 50 µM (active) in assay [17].
Regarding `O=C(O)c1cccc(C(=O)O)c1`, the outcome in assay [1], in assay [2], in assay [3], in [4], in assay [5] and in assay [6] was inactive. Also, the call in assay [7], in assay [17], in assay [8], in assay [9], in assay [10] and in [11] was inactive. In addition, the compound was classed as inactive in assay [12], in assay [13], in assay [14], in [15] and in assay [16].
With `OC[C@H]1O[C@@](CO)(O[C@H]2O[C@H](CO)[C@@H](O)[C@H](O)[C@H]2O)[C@@H](O)[C@@H]1O`, the compound was called inactive in assay [1], in [2], in assay [3], in [5], in [6] and in assay [7]. Further, the compound was called inactive in [17], in assay [8], in assay [9], in assay [10], in [11] and in assay [19]. Moreover, the outcome in assay [12], in assay [18], in assay [13], in assay [14], in assay [15] and in assay [16] was inactive.
Consider `NC(=O)N(O)[C@@H]1COc2cc(OCc3ccccc3)ccc21`, for which the outcome in assay [1], in [2], in [3], in assay [4], in assay [5] and in assay [6] was inactive. Moreover, the result in [7], in assay [17], in assay [8], in assay [9], in assay [10] and in [11] was inactive. Also, the compound was called inactive in assay [19], in assay [12], in assay [13], in [14], in [15] and in assay [16].
Consider `Cn1c(=O)c2[nH]cnc2n(C)c1=O`, for which the outcome in assay [1], in assay [2], in assay [3], in assay [4], in [5] and in assay [7] was inactive. For the same compound, the compound was classed as inactive in assay [17], in [8], in assay [11], in assay [19], in assay [12] and in [18]. Besides, the outcome in assay [13], in assay [14], in assay [15] and in assay [16] was inactive.

Source of the values: PubChem BioAssay (EPA / NIEHS).
